The results in this text go back to PubChem BioAssay AID2018 (Sanford-Burnham Center for Chemical Genomics, 2009).

Molecules are shown by their SMILES. In all, about 1,200 compounds went through this assay and about 600 (50%) were called active. Cut-off read from the data, not from the text of the source: active = inhibition above about 42%; inactive = the rest. So high a share suggests a set chosen from earlier hits. Some of the results follow. Results with a measured potency or affinity are listed apart.

SUMO-conjugating enzyme UBC9 (Homo sapiens), sequence (P63279 whole entry, looked up): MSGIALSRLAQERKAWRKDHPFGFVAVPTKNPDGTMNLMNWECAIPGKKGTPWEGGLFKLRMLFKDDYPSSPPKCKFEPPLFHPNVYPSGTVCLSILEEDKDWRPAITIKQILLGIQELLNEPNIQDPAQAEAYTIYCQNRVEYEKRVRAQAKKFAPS

The assay has as its target SUMO-conjugating enzyme UBC9 (Homo sapiens) (UniProt P63279). The assay is described as follows: blockers of UBC9-mediated SUMO conjugation – biochemical, AlphaScreen, SUMOylation inhibitor project, confirmation (AID 2018). Conditions: AlphaScreen in vitro SUMOylation assay; at 35 µM; active compounds read high.
For `O=C1C=C(N2CCOCC2)c2ccccc2C1=O`, the inhibition was 102% (active).

Regarding `O=C1OC(Nc2ccc3ncccc3c2)c2ccccc21` (centres undefined), the inhibition is 2.1% (inactive).

As for `Cc1[nH][nH]c(=O)c1C(c1ccc(-c2ccc(Cl)cc2)o1)c1c(C)[nH][nH]c1=O`, the inhibition was 66.7% (active).

Consider `CC(=O)Oc1ccc2c(C)c(CC(C)O)c(=O)oc2c1` (centres undefined), for which the inhibition is -6.6% (inactive).

Turning to `COc1ccccc1CCNC(=O)CSc1ccc(-c2ccco2)nn1`, the inhibition is 19% (inactive).

Regarding `CC(=O)NC1C(=O)N(CCN2CCOCC2)c2ccc(Br)cc21` (centres undefined), the inhibition was 99% (active).

In the case of `CCC(C(=O)O)n1nnc(-c2ccc(OCc3ccccc3)c(OC)c2)n1` (centres undefined), the inhibition was 2% (inactive).

Take `Cc1cccc2nc(-c3ccco3)c(Nc3ccc4c(c3)OCO4)n12`: the inhibition was 19.8% (inactive).

`CCOC(=O)N1CCc2c(sc3c2c(=O)n(Cc2ccccc2)c(=O)n3CC(=O)NCCOC)C1`: the inhibition was 15.2% (inactive).

On to `COc1ccc(C(=O)Nc2nc3c(s2)Cc2cc(OC)ccc2-3)cc1`, for which the inhibition was 59.7% (active).

With `CN(CCO)c1nc(N)c2c(N)nc3c(c2c1C#N)CC(=O)N3C1CCCC1`, the inhibition is 29.5% (inactive).

On to `CCc1ccc(NC(=S)Nc2cccc3cnccc23)cc1`, for which the inhibition was 69.6% (active).

For the molecule `CSc1ccc(-c2cc(=O)c3ccccc3o2)cc1`, the inhibition was -11% (inactive).

Regarding `Cn1c(-c2ccc(C=O)s2)nc2ccccc21`, the inhibition was 14.4% (inactive).

On to `Cc1ccc(N2CCN(Cc3ccccc3)CC2=O)c(C)c1`, for which the inhibition is 18.7% (inactive).

For the molecule `Cc1ccc(NC(=O)CCC(=O)OCC(=O)c2ccc(-c3ccccc3)cc2)cc1`, the inhibition was 22.2% (inactive).

Regarding `CC(=O)Nc1ccc(-c2cn3cccnc3n2)cc1`, the inhibition was 5.9% (inactive).

In the case of `Cc1ccc2[nH]c3c(c2c1)CN(C(=O)CN1CCCc2ccccc21)CC3`, the inhibition was 41% (inactive).

`O=c1[nH]nc(CNc2ccc(O)cc2)c2ccccc12`: the inhibition was 9.6% (inactive).

On to `COc1ccc(CCN2Cc3c(cccc3[N+](=O)[O-])C2=O)cc1OC`, for which the inhibition is -5.8% (inactive).

As for `Cc1cc(-c2csc(NC(=O)c3ccc(C#N)cc3)n2)c(C)n1Cc1ccco1`, the inhibition is 21.4% (inactive).

As for `NS(=O)(=O)c1ccc(-c2ccc(/C=C3\NC(=S)NC3=O)o2)cc1`, the inhibition is 70.9% (active).

For `N#Cc1c(-c2cccc(Br)c2)cc(-c2ccco2)[nH]c1=O`, the inhibition is 54% (active).

Regarding `Cn1c(=O)c2cc(NCc3ccccc3)nnc2n(C)c1=O`, the inhibition was 12.8% (inactive).

With `Cc1ccc(-n2nc(C)c3c2OC(N)=C(C#N)C3c2ccoc2)cc1` (centres undefined), the inhibition is 69% (active).

With `O=c1oc(-c2cccs2)nc2sc3c(c12)CCC3`, the inhibition was -2.8% (inactive).

With `O=C(O)/C=C\c1cn(-c2ccccc2)nc1-c1cc2ccccc2o1`, the inhibition is 27.9% (inactive).

`O=C(Nc1cccc2cccc(NC(=O)c3ccco3)c12)c1ccco1`: the inhibition was 36.3% (inactive).

Consider `COCCNC(=S)Nc1cccc2cnccc12`, for which the inhibition was -7.2% (inactive).

Regarding `CC(C)CC(=O)Nc1ccc(C(=O)Cn2nc(C(=O)O)c3ccccc3c2=O)cc1`, the inhibition was 36% (inactive).

On to `CCCCn1c(NC(C)=O)c(C#N)c2nc3ccccc3nc21`, for which the inhibition was 15.5% (inactive).

On to `COc1ccccc1CCn1c(N)c(C#N)c2nc3ccccc3nc21`, for which the inhibition is 22.4% (inactive).

Turning to `Cc1cccc(/C=N/NC(=O)C(C)Nc2cccc3ccccc23)n1` (centres undefined), the inhibition was -0.7% (inactive).

As for `Cc1cccc(-c2n[nH]c(=S)n2/N=C/C=C/c2ccco2)c1`, the inhibition is 37.5% (inactive).

Consider `Cc1cccc(C(=O)O)c1NC(=O)c1ccc(F)cc1`, for which the inhibition is 2.9% (inactive).

Consider `COc1cc2c(cc1OC)C(C)=NC1(CCCCC1)C2`, for which the inhibition is -0.1% (inactive).

In the case of `Cc1cc(C)c(C(N)=O)c(Nc2cccc3ccccc23)n1`, the inhibition was 24.4% (inactive).

For the molecule `O=C1N=c2ccccc2=C1c1sc(Nc2ccc(O)cc2)nc1O`, the inhibition was 93.5% (active).

With `N#Cc1c2ccc(OCC(N)=O)cc2n2ccccc12`, the inhibition was 56.5% (active).

Take `COc1cccc(Cn2cccc(NC(=O)NC3CCCCC3)c2=O)c1`: the inhibition was 25.8% (inactive).

On to `COCC(C)N1C(=O)Cc2c1nc(N)c1c(N)nc(N3CCN(c4ccccc4F)CC3)c(C#N)c21` (centres undefined), for which the inhibition is 37.8% (inactive).

With `Oc1cccc2c(NC(=S)Nc3ccc(SC(F)F)cc3)cccc12`, the inhibition is 36.5% (inactive).

`Nc1c(C(=O)NCc2ccco2)c2nc3ccccc3nc2n1CCc1ccccc1F`: the inhibition was 2.7% (inactive).

Regarding `CCCCN(C)S(=O)(=O)c1cc(Br)cc2c1N(C(=O)C1CC1)CC2`, the inhibition is -3.7% (inactive).

`COc1ccc(-c2cc(-c3ccccc3)n3ncnc3n2)cc1`: the inhibition is 5.5% (inactive).

In the case of `CC(=O)OCCNc1cc(SCc2ccco2)c2nonc2c1[N+](=O)[O-]`, the inhibition was 87.5% (active).

For `Fc1ccc(-c2nc3cnccn3c2NC2CCCC2)cc1`, the inhibition was -43.2% (inactive).

`O=C(NC(=S)Nc1cccc2c(O)cccc12)c1ccccc1[N+](=O)[O-]`: the inhibition is 16.6% (inactive).

Consider `Cc1ccccc1N=Cc1cccc(O)c1O`, for which the inhibition is 33.2% (inactive).

Consider `CN1c2ccccc2C(C)(C)C12C=Nc1c(cc(N3CCOCC3)c3ccccc13)O2` (centres undefined), for which the inhibition is 45.2% (active).

Turning to `O=[N+]([O-])c1c(NCCCO)cc(Sc2ccc(Cl)cc2)c2nonc12`, the inhibition is 42.6% (active).

Consider `CCc1ccc(S(=O)(=O)Nc2ccc(O)c3ccccc23)cc1`, for which the inhibition was 38.3% (inactive).

With `O=C(NCc1ccccc1)Nc1cccn(Cc2ccccc2)c1=O`, the inhibition is 3.6% (inactive).

Turning to `O=C(/C=C/c1ccco1)Nc1cccc2cccnc12`, the inhibition is 6.6% (inactive).

For `NC(=O)C1CCN(C2=C(NS(=O)(=O)c3ccc(Cl)cc3)C(=O)c3ccccc3C2=O)CC1`, the inhibition was 87.2% (active).

Turning to `COc1ccc(NC(=S)Nc2ccc3nccnc3c2)cc1`, the inhibition was 8.4% (inactive).

Take `Oc1ccc(NCc2ccc(OCc3ccccc3)cc2)cc1`: the inhibition is 61.8% (active).

Regarding `CC(=O)Nc1ccc(-c2nc3ccc(NC(C)=O)cc3o2)cc1`, the inhibition was 25.1% (inactive).

Turning to `Fc1ccc(NC(=S)Nc2cccc3cnccc23)cc1`, the inhibition is 9.9% (inactive).

Consider `CCCCN1Cc2c(nc3cc(-c4ccco4)[nH]n3c2=O)C1=O`, for which the inhibition is 4.3% (inactive).

As for `CN(C)/C=N/c1nc2nccc(-c3cccnc3)n2n1`, the inhibition is -4% (inactive).

In the case of `CN(C(=S)Nc1cccnc1)c1ccc(O)cc1`, the inhibition was 19.3% (inactive).

On to `O=C(NN1C(=O)CSC1=S)C(=O)NN1C(=O)CSC1=S`, for which the inhibition is 102% (active).

Regarding `O=[N+]([O-])c1c(NCCO)cc(N2CCC3(CC2)OCCO3)c2nonc12`, the inhibition is 8.2% (inactive).

On to `COc1ccc2nc3cccc(OC)c3nc2c1`, for which the inhibition was -22.2% (inactive).

Take `O=C(O)c1cccc([N+](=O)[O-])c1C(=O)Nc1cccc2ccccc12`: the inhibition was -1.9% (inactive).

For the molecule `CCN(CC)c1cc(Cl)c2nonc2c1N`, the inhibition is 16.4% (inactive).

On to `CC1(C)CC(=O)C2=C(C1)Nc1[nH]c(=S)[nH]c(=O)c1C2c1ccccc1` (centres undefined), for which the inhibition was 12.7% (inactive).

Take `CC1=NN(c2ccccc2)C(=O)/C1=C/c1cccs1`: the inhibition is 40.6% (inactive).

On to `O=C(Nc1ccccc1F)Nc1cc(S(=O)(=O)N2CCOCC2)ccc1N1CCCC1`, for which the inhibition is 13.5% (inactive).

Take `Cc1ccc(C2C(C#N)=C(N)N(c3cccnc3)C3=C2C(=O)CCC3)s1` (centres undefined): the inhibition is 16.8% (inactive).

As to `O=[N+]([O-])c1ccc(-c2ccc(C=Nc3cccc4ccccc34)o2)cc1`, the inhibition is 58.3% (active).

As to `O=C(Cc1ccccc1)Nc1nnc(-c2ccco2)s1`, the inhibition was 11.3% (inactive).

Consider `Cc1cc(Br)ccc1-n1[nH]c(C)c(C=Nc2cccc3nsnc23)c1=O`, for which the inhibition was 39.7% (inactive).

Take `COc1cc(/C=C2/C(=O)N(c3ccc([N+](=O)[O-])cc3)N=C2N2CCOCC2)ccc1O`: the inhibition is 68.6% (active).

Consider `Cc1ccc(NC(=O)CSc2nnc(-c3ccco3)c(-c3ccco3)n2)cc1`, for which the inhibition is 97.9% (active).

On to `COc1ccc(-n2c3nc4ccccc4nc3c3c(=N)oc(C)nc32)cc1`, for which the inhibition is 64% (active).

`Cc1c(N=C2C=CC(=O)c3ccccc32)c(=O)n(-c2ccccc2)n1C`: the inhibition was 102% (active).

Consider `Oc1c(C=Nc2cccc3nsnc23)ccc2ccccc12`, for which the inhibition was 98% (active).

For `CCOc1cc(/C=C2\C(=O)N(c3ccc(C(N)=O)cc3)N=C2C)ccc1OC(=O)c1cccs1`, the inhibition is 81.1% (active).

With `Cc1ccc(NC2=CC(=O)C(=O)c3ccccc32)cc1`, the inhibition was 100% (active).

Regarding `COc1cc(=O)n(C)c2c(OCC3OC(C)(C)OC3(C)C)cccc12` (centres undefined), the inhibition is 11.2% (inactive).

On to `COC1=C(Nc2ccccc2OC)C(=O)c2ccccc2C1=O`, for which the inhibition is 96.4% (active).

For `COc1ccc2oc(=O)c(/C(C)=N/NC(=O)c3ccncc3)cc2c1`, the inhibition was 7.3% (inactive).

As to `Cc1ccc(C(=O)NC(C)c2nc3ccccc3n2CC(=O)Nc2c(C)cc(C)cc2C)cc1` (centres undefined), the inhibition is 5.3% (inactive).

`Nc1ccc(-c2nc3ccc(N)cc3[nH]2)cc1`: the inhibition was -8.6% (inactive).

As to `CCOC(=O)c1sc(NC(=O)c2cccc(S(=O)(=O)N3CCc4ccccc43)c2)c(C#N)c1C`, the inhibition is 33.4% (inactive).

For `Cc1ccc(Cn2cccc(NS(C)(=O)=O)c2=O)cc1`, the inhibition was 26.5% (inactive).

With `O=c1c2ccccc2nc(/C=C/c2cccnc2)n1Cc1ccccc1`, the inhibition is 98.2% (active).

Turning to `CN(C)c1cccc2c(S(=O)(=O)N3CCCC3)cccc12`, the inhibition was -26.8% (inactive).

In the case of `COc1ccc2c(c1)C(C)=CC(C)(C)N2C(=O)Nc1ccccc1`, the inhibition is 38.7% (inactive).

On to `S=C(Nc1ccc2nsnc2c1)N1CCCCC1`, for which the inhibition was 18.3% (inactive).

Consider `Cc1ccc(C2Nc3cccc4cccc(c34)N2)s1`, for which the inhibition is 71.9% (active).

With `COc1cc(/C=C2\C(=O)N(CCC#N)N=C2C)c(Br)cc1OC(C)C`, the inhibition is -16.2% (inactive).

As for `Nc1ccc(Br)c2cccnc12`, the inhibition is 49% (active).

Take `Cc1c2c(=O)n(-c3nc4ccccc4s3)nc-2cc(O)n1Cc1ccccc1`: the inhibition was 20.5% (inactive).

Regarding `N#CC(c1nc2ccccc2nc1N1CCCC1)S(=O)(=O)c1cccs1` (centres undefined), the inhibition was 37.3% (inactive).

Regarding `COc1ccccc1NC(=O)CSc1ccc2nnc(-c3ccccn3)n2n1`, the inhibition was 14.2% (inactive).

Take `O=C(/C=C/c1ccco1)NC(=S)NNC(=O)c1ccco1`: the inhibition is -483% (inactive).
